Bioassay records (PubChem)
Hits are enriched below; roughly 4.2% of the tested compounds scored in any of these assays.
PrPC surface inh – reduces human prion protein on the cell surface; inhibition, % at 13.8 µM; actives 0.43% (n = 370,000); cell surface PrPC, TR-FRET read-out; in the data active means inhibition above about 24%; further: 0% = median of the test wells and 100% = reference compound wells
GDH-TPI inh – GDH-TPI coupled enzyme inhibition counter-screen | GDH-TPI coupled enzyme counterscreen, NADH absorbance | inhibition, % at 4.8 µM | actives 1.2% (n = 360,000); in the data active means inhibition above about 30%;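 further: 0% = DMSO wells and 100% = wells lacking the enzyme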
RecA splice inh – inhibitors of M. tuberculosis RecA intein splicing; actives 0.75% (n = 290,000); inhibition, % (test concentration not listed); cell-free RecA intein splicing, fluorescence; in the data active means inhibition above about 30%;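 further: 0% = vehicle wells and 100% = reference inhibitor control wells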
Mtb FBA inh – inhibits M. tuberculosis FBA enzyme. P9WQA3. purified M. tuberculosis FBA, fluorescence read-out. inhibition, % at 1 µM. actives 2.3% (n = 360,000). AID 588726; in the data active means inhibition above about 27%;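 further: 0% = vehicle and 100% = reference inhibitor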
Target sequence (P9WQA3 whole entry, looked up): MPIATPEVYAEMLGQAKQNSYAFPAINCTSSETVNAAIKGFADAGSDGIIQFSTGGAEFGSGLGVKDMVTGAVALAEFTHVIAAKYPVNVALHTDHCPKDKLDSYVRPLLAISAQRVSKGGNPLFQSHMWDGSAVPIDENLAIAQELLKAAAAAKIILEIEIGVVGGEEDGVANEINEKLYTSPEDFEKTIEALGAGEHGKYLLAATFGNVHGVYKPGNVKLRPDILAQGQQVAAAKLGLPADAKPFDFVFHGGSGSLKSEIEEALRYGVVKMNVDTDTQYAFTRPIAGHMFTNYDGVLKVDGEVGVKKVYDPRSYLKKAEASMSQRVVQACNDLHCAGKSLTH
BJeLR viability – kills HRASV12-expressing BJeLR cells. BJeLR (HRASV12) viability, CellTiter-Glo ATP luminescence, 48 h. inhibition, % (concentration not given with the values). actives 0.17% (n = 300,000). AID 1554; in the data active means inhibition above about 50%
Numbers without * were called inactive; i = inactive; nt = no result given; + = active, no number.

SMILES | PrPC surface inh | GDH-TPI inh | RecA splice inh | Mtb FBA inh | BJeLR viability
Cc1cc(N2CCN(C(=O)c3ccoc3)CC2)n2nc(-c3ccccc3)cc2n1 | -10.2 | 8.1 | nt | 1.6 | nt
CN(Cc1ccccc1)C(=O)OCc1cn(Cc2cccc(F)c2F)nn1 | 1.7 | nt | nt | nt | nt
COC(=O)C1=C(C)NC(C)=C(C(=O)OC)C1c1cn(-c2ccccc2)nc1-c1ccco1 | 12.3 | 33.7* | 0.2 | 21.6 | -10.2
CCCCNC(=O)c1cc2c(-c3ccc(Cl)cc3)nn(C)c2s1 | -0.8 | 2.4 | nt | 16.1 | 0.9
CC(=O)Nc1ccc(/C=N\NC(=O)c2cccc(S(=O)(=O)N(C)C)c2)cc1 | 7.9 | nt | nt | nt | nt
CCCCCCC/C=C(\C)[C@@H](O)[C@@H](C)C(=O)N1CCC[C@@H]1C(=O)O | 0.2 | nt | nt | nt | nt
Cc1ccc(NC(=O)C(=O)NCc2ccc(/C=N/NC(=O)c3c(C)nc4ccccn34)o2)cc1 | -8.6 | 42.0* | 3.3 | -2.0 | -7.1
Brc1ccc(-c2cn3cccnc3n2)cc1 | -14.1 | 16.8 | nt | 138.9* | nt
COc1ccc(COc2cc(-c3cccc(OC)c3)nc3ccc(NC(C)=O)cc23)cc1 | 0.8 | 10.3 | -3.3 | 136.0* | 0.4
Cc1ccccc1-n1c(C)cc(/C=N/NC(=O)c2ccncc2)c1C | -5.7 | 31.2* | 2.3 | -1.1 | -1.4
O=C(OCC(=O)N1CCc2ccccc2C1)c1ccc(O)cc1 | -3.8 | 4.1 | nt | -2.3 | nt
CC1(C)Cc2c(c(N3CCOCC3)nc3sc(C(N)=O)c(N)c23)CO1 | -0.3 | 32.5* | -3.4 | 18.7 | -4.8
O=S1(=O)N=C(N/N=C/c2cccs2)c2ccccc21 | -2.9 | 38.6* | -0.3 | -3.4 | 3.4
N#CCC[C@@H]1CC[C@]2(CCCN(C(=O)C3CCCCC3)C2)O1 | -5.5 | nt | nt | nt | nt
COc1ccc2cc(C(=O)C3CCCN(C(=O)CCc4cnn(C)c4)C3)ccc2c1 (stereo not given) | 1.8 | 7.8 | -1.7 | 126.7* | 4.1
CN(C)CCCN1CC(=O)N2CCc3ccc(Br)cc3C2CC1=O (stereo not given) | -1.3 | nt | nt | nt | nt
CC(C)(C)NC(=O)CN(Cc1cccs1)C(=O)C1COc2ccccc2O1 (stereo not given) | -3.3 | 10.1 | 2.6 | -2.2 | 1.9
CCCCCCOC(=O)c1ccc(OC(=O)c2cccnc2)cc1 | nt | -1.9 | 61.1* | -3.1 | 5.4
COc1cc(/C=N\NC(=O)c2ccc(Cn3nc([N+](=O)[O-])c(Cl)c3C)o2)ccc1O | -17.1 | 40.3* | -0.9 | 5.0 | 2.8
CCOC(=O)[C@]12CCCC=C1N(Cc1ccc(OC)cc1)C(=O)[C@@H]2CC(=O)NCc1cccc(C(F)(F)F)c1 | 6.1 | nt | nt | nt | nt
CCOC(=O)c1sc2nc(CC(=O)OC)nc(NCC(=O)OC)c2c1C | -4.8 | 14.1 | -4.7 | 125.9* | -1.7
Clc1ccc2nnnc(-c3ccccc3)c2c1 | -2.6 | -2.6 | 56.1* | 1.3 | 3.5
O=C(CSc1nnc(-c2ccccn2)n1-c1ccccc1)Nc1ccc(OCc2ccccc2)cc1 | -1.9 | nt | nt | nt | nt
CCCCC(=O)NC(c1ccc(C(C)C)cc1)c1ccc2cccnc2c1O (stereo not given) | 12.6 | 1.6 | nt | -0.7 | 53.7*
Clc1cccc(-c2ccc(/C=N/n3cnnc3)o2)c1Cl | 4.5 | 33.9* | -0.1 | 3.1 | -6.3
SMILES | PrPC surface inh | GDH-TPI inh | RecA splice inh | Mtb FBA inh | BJeLR viability
COc1cccc(CCNS(=O)(=O)c2c(C)n[nH]c2C)c1 | 5.4 | nt | nt | nt | nt
Cc1cc(N2CCC(C)CC2)nc(-c2ccccc2O)n1 | -5.8 | 37.7* | 3.7 | 7.1 | 8.8
O=C1Nc2ccccc2C12OCCS2 (stereo not given) | nt | nt | 0.2 | nt | -6.9
Cc1ccc2nc3c(cc(S(=O)(=O)c4ccccc4)c(=N)n3Cc3ccco3)c(=O)n2c1 | -19.2 | 5.0 | -89.7 | 121.5* | -12.1
CCOC(=O)c1cnc2ccc(C(=O)OC)cc2c1NCCCN1CCOCC1 | -1.9 | 53.1* | -4.0 | 19.1 | 1.0
Nc1ccc(-c2nc3c(ccc4ccccc43)[nH]2)cc1 | 4.4 | 42.1* | 0.6 | + | -7.4
CCOc1cc(/C=N/NC(=O)C(=O)N/N=C/c2ccc(O)c(OCC)c2)ccc1O | -6.9 | 51.2* | -7.7 | -3.1 | 6.8
COC(=O)c1sccc1-c1ccc(C(=O)Nc2cccc(Cl)c2)o1 | 8.6 | -1.0 | -0.3 | 7.2 | -6.0
COc1ccc(-c2nnc(-c3cc4ccccc4oc3=O)o2)cc1 | -0.9 | 15.8 | -9.7 | 1.4 | -8.6
COC(=O)c1[nH]c(=O)c2ccccc2c1OCc1ccccc1 | -1.8 | 7.3 | 4.3 | 3.1 | 6.2
CCCCSc1nc2sc3c(c2c(=O)n1-c1ccccc1)CCN(C)C3 | -5.4 | 21.4 | -1.3 | 3.9 | 7.5
CCOC(=O)C1=C(C)OC(N)=C(C#N)C1c1cc(OC)c2c(c1)OCO2 (stereo not given) | -4.5 | 14.6 | -3.3 | 0.2 | -2.0
CC(C)(C)N1Cc2nnn(CC3CCCCC3)c2-c2cc(F)ccc2S1(=O)=O | -5.4 | nt | nt | nt | nt
COc1ccc(S[C@]2(C(=O)NCCCN(C)C)CC(=O)N[C@@H]2c2ccc(OC)cc2)cc1 | 1.3 | nt | nt | nt | nt
COc1cc(-c2nc(-c3ccc4c(c3)-c3ccccc3S4(=O)=O)c(-c3ccccc3)[nH]2)cc(OC)c1OC | 7.8 | 11.2 | -59.0 | 9.6 | -3.7
COc1ccc(COc2cc(-c3cccc(OC)c3)nc3ccc(NC(=O)c4ccc(N(C)C)cc4)cc23)cc1 | nt | 37.9* | -0.3 | 8.2 | -6.0
C=C(C)CSc1nc2nc(C)c(Br)cc2[nH]1 | -7.1 | 36.4* | 2.9 | 1.5 | 4.6
CCOC(=O)/C(=C/c1c[nH]c2ccccc12)NC(C)=O | -8.0 | 37.6* | 0.3 | -2.1 | 1.6
C=CCN1[C@@H](CC(C)C)COc2cccc(N3CCSCC3)c2S1(=O)=O | 1.5 | nt | nt | nt | nt
O=C(C(=O)N1CCC(CNS(=O)(=O)c2ccc(F)cc2)CC1)c1cccs1 | -5.3 | nt | nt | nt | nt
CCN(CC)C(=O)CC[C@@H]1CC[C@]2(CCCN(Cc3ccncc3)C2)O1 | -5.9 | nt | nt | nt | nt
O=C(CN1CCCC1)N1CCCc2c1c(=O)oc1ccc(OCc3ccccc3)cc21 | -12.8 | 33.8* | 2.3 | 20.9 | -1.8
CCn1cc(/C=C(\NC(=O)c2ccccc2F)C(=O)N2CCOCC2)c2ccccc21 | nt | 30.8* | -1.1 | -1.7 | -4.7
COc1ccc2cc(C(=O)C3CCCN(C(=O)c4cccnc4)C3)ccc2c1 (stereo not given) | 16.3 | 17.7 | 2.1 | 162.9* | 1.8
O=c1/c(=C/c2ccco2)sc2n1CN(c1cccc(Br)c1)CN=2 | -11.2 | 38.2* | -2.6 | -9.2 | -6.5
Fc1ccc(Cn2ccc3ccc(-c4ccc5ccn(Cc6ccc(F)cc6)c5c4)cc32)cc1 | 5.9 | nt | nt | nt | nt
Clc1ccc(-c2cn3cccnc3n2)cc1 | -5.6 | 11.5 | 1.5 | + | 12.1
Cc1cccc(NC(=O)Cn2nnc(-c3ccccc3F)n2)c1C | 10.8 | nt | nt | nt | nt
COc1cc(/C=C/c2nc3ccccc3c(=O)[nH]2)ccc1O | -7.1 | 40.7* | nt | -2.6 | nt
O=c1c2ccccc2nc(/C=C/c2ccc(O)c(O)c2)n1-c1ccccc1 | -19.1 | 42.9* | -3.8 | -5.8 | 10.7
